An excerpt weighted towards active compounds, which were near 10% of everything screened.
KinaseGlo FLuc: Kinase-Glo luciferase inhibition (counter-screen); Q27757; Kinase-Glo luciferase, ATP luminescence, 8 min; Potency, µM (titrated, usually from 38.3 µM), for inactives: at the top dose activity change, negative = inhibition, hits mostly inhibitors; 0.28% of 200,000 active; active means well fitted inhibition curve with a large enough effect; inconclusive means small, poorly fitted or top-dose-only effect; further: potency means the concentration at half of the fitted maximal effect; nearly all actives have a fitted effect of over 60% in size
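Compounds were added to a substrate mix at pH 7.2 (50 mM imidazole, 10 uM ATP, within the enzyme's linear range), followed by Kinase-Glo detection reagent; luminescence was measured after 8 minutes at ambient temperature.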
PNC inhibitor: inhibitors of perinucleolar compartment assembly. 3.1% of 140,000 active. activity change (PNC), negative = inhibition, % at 10 µM. PC3M PTB-GFP, PNC prevalence imaging, 16 h; active compounds read low. AID 2417;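 active means readout at or below -70, meaning at least 70% loss of cells showing the perinucleolar compartment, a nuclear body marking cancer cells; inconclusive means readout between -30 and a set limit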;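 further: plate controls were DMSO wells for no effect and camptothecin positive control wells for full effect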
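PC3M cells stably expressing PTB-GFP, 750–1000 cells/well, treated 16 h at 37 °C with compound (23 nl of library stock), in duplicate. After paraformaldehyde fixation and Hoechst stain, imaged at 20x; PNC prevalence scored by image analysis.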
HPGD block: inhibitors of human 15-hydroxyprostaglandin dehydrogenase (HPGD); 4.3% of 150,000 active; AID 894; P15428; purified HPGD, NADH fluorescence kinetic, PGE2 substrate; Potency, µM, without a hit: top-dose activity change, negative = inhibition, usual class: inhibitors; further: potency means the concentration at half of the fitted maximal effect
Target sequence (P15428 whole entry, looked up): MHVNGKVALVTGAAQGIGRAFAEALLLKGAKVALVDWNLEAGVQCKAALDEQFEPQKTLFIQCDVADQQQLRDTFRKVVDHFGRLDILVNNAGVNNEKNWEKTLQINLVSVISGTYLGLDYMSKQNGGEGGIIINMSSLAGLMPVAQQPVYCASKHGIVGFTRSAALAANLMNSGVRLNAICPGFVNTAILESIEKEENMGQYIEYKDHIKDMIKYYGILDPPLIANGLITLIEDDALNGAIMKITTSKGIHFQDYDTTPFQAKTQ
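20 nM HPGD preincubated 15 min at room temperature with compound in 50 mM Tris-HCl pH 8, 0.01% Tween 20. Started with 1 mM NAD+ and 30 uM prostaglandin E2; NADH fluorescence (360/450 nm) read 5 times over 30-s intervals, last minus first.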
Lamin A splicing: modulators of lamin A splicing | Potency, µM (highest dose often 46.1 µM), without a hit: at the highest dose ratio change, negative = inhibition, hits mostly inhibitors | AID 1487 | 0.01% of 200,000 active | HeLa LMNA splicing GFP/RFP minigene ratio, 48 h; active means well fitted inhibition curve with a large enough effect in the signal ratio, with a control signal flat, not every such curve was filed as active; inconclusive means small, poorly fitted or top-dose-only effect, or effect the other way, or a change in a side signal; the % refers to the signal ratio; further: potency means the concentration at half of the fitted maximal effect
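S3 HeLa cells stably expressing lamin A-EGFP splicing minigene plus DsRed2, 600 cells/well, 48 h compound exposure at 37C. Laser-scanning cytometry; analysed as GFP (500-530 nm)/RFP (575-640 nm) total intensity ratio; 0.5% DMSO vehicle.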
ALDH1A1 block: ALDH1A1 (human) enzyme inhibition | AID 1030 | Potency, µM (series often up to 75.3 µM), for the others: at the top dose activity, negative = inhibition, actives largely listed as inhibitors | P00352 | 7.3% of 220,000 active | Purified ALDH1A1, NADH fluorescence, propionaldehyde substrate;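 further: potency means the concentration at half of the fitted maximal effect; plate controls were no enzyme wells and a reference inhibitor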
Target sequence (P00352 whole entry, looked up): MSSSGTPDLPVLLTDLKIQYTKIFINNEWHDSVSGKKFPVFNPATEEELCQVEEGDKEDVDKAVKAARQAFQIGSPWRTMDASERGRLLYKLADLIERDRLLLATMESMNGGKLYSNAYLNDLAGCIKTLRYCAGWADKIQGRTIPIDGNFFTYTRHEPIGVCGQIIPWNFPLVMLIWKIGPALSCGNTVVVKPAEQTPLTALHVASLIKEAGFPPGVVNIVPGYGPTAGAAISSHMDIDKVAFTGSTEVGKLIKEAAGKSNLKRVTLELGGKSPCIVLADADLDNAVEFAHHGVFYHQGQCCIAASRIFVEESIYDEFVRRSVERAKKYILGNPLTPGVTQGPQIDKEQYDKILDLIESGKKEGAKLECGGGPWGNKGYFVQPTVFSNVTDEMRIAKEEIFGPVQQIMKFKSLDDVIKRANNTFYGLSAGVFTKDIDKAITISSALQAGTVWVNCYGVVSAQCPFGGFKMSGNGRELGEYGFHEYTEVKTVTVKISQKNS
The depositor's hits bear a star; u = inconclusive; x = no result shown; [ ] = another dose, or the depositor's remark. Unless noted, the call rests on the fitted dose curve; in most records, active means well fitted inhibition curve with a large enough effect (not every such curve was filed as active); inconclusive means small, poorly fitted or top-dose-only effect, or another doubt; inactive means no such curve, though single readings can be large or run the other way. Unless noted, on the % scale 0 is the no-effect control and ±100 the full control effect.

SMILES | KinaseGlo FLuc | PNC inhibitor | HPGD block | Lamin A splicing | ALDH1A1 block
O=c1c(CCc2ccccc2)nc2cnc(N3CCNCC3)nc2n1Cc1ccc(F)cc1 | -4% | x | u | x | u
Cc1ccc(-c2nn(-c3ccccc3)cc2/C=C(\C#N)c2cccc(C#N)c2)o1 | 4% | 56 | -9% | 16% | 22µM*
CC1(C)OCC(CSC2=C(SCC3COC(C)(C)O3)C(=O)c3ncccc3C2=O)O1 (stereo not given) | -8% | x | 3.5µM* | x | 2.5µM*
CCn1cc2c(n1)-c1c(oc(C(=O)Nc3ccc(Br)cc3F)c1C)CC2 | x | x | x | 3%[46 µM] | x
C=CCn1c(SCC(=O)c2cccs2)nc2sc(CC)cc2c1=O | 0% | -6 | -16% | u | 3.5µM*
CCC(C)[C@H](NC(=O)Nc1ccc(C(C)=O)cc1)C(=O)OC (stereo not given in full) | -7% | -82* | -9% | 4% | 0%
Cc1[nH]c2ccccc2c1C1=NNC(=Nc2ccc(F)cc2)SC1 | -1% | -1 | -4% | u | 20µM*
CC(C)(C)NC(=O)c1oc2ccccc2c1COc1ccccc1 | 6% | -29 | -23% | -22% | 1%
Nn1c(Cc2cccc3ccccc23)nnc1SCCOc1ccc(F)cc1 | 12% | -23 | u | -10% | 9%
CCOC(=O)N1CCN(c2c(-c3ccc(C)cc3)c(=O)c2=O)CC1 | 1% | -100* | -10% | 3% | 4%
O=C(NCc1ccccn1)c1cc(-c2ccccc2Cl)nc2ccccc12 | 1% | -88* | -16% | -7% | -11%
Cc1nn2c(nc(N3CCCCC3)c3ccccc32)c1C=O | 3% | u | u | -4% | -6%
Cc1ccccc1NS(=O)(=O)c1cc(C(=O)Nc2cccc([N+](=O)[O-])c2)ccc1C | -3% | 110 | -11% | u | 22µM*
COc1cc2c(cc1OC)C1=C(C#N)CCC(=O)N1CC2 | -3% | -100* | u | -7% | -6%
Cc1cc(N)ccc1-n1c(C)ccc1C | -4% | -28 | -7% | u | 10µM*
CCCSc1nnc2n(N)c(=O)c3ccccc3n12 | 3% | u | -2% | 4% | -12%
O=C(NCc1ccccc1)C(=O)NCC(c1ccco1)N1CCN(c2ccccc2F)CC1 (stereo not given) | 2% | x | x | -3%[1.84 µM] | u
CCOC(=O)CSc1nc(NCc2ccco2)c2ccccc2n1 | -3% | 6 | -10% | 1% | u
COc1ccc(CCNC(=O)Cc2cccs2)cc1 | 3% | -19 | 35µM* | 9% | 2%
CCOC(=O)C1OC1C(=O)NC(CC(C)C)C(=O)NCCC(C)C (stereo not given) | x | x | x | x | 1%
Cc1occc1C(=O)N1CCN(S(C)(=O)=O)CC1 | 0% | -5 | 4% | 2% | 20µM*
COCC(=O)Nc1nnc(COc2ccc(Cl)cc2)s1 | -5% | -18 | -18% | -19% | -2%
CCOCC(=O)N1CCc2ccccc21 | 0% | 55 | -1% | -6% | 3.5µM*
COc1ccc(/C=C/C(=O)Nc2ccccc2C(=O)O)cc1 | -15% | x | x | x | -10%
CN(C)c1ccc(/C=C2\CCC/C(=C\c3ccccc3)C2=O)cc1 | -2% | -24 | -11% | u | 13µM*
SMILES | KinaseGlo FLuc | PNC inhibitor | HPGD block | Lamin A splicing | ALDH1A1 block
COC(=O)c1ccc(NC(=O)Cc2ccc(F)cc2)cc1 | 0% | x | x | 4%[46 µM] | 3%
CCN(C(=O)c1ccc2c(Cl)c3c(nc2c1)CCC3)c1cccc(C)c1 | 0% | 16 | 13µM* | u | u
COc1ccc2c(c1)-c1nc(/N=C/c3c(O)ccc4ccccc34)sc1CC2 | -3% | -8 | u | -19% | 18µM*
O=C(O)C1Cc2c([nH]c3ccccc23)C(c2ccccc2)N1 (stereo not given) | x | x | x | x | 2%[13.5 µM]
CCN1CCN(c2ccc(NC(=O)c3ccc([N+](=O)[O-])o3)cc2Cl)CC1 | 0% | x | x | u | 20µM*
Cc1nn2c(=O)cc(COC(=O)c3ccc(NC(=O)C4CCCCC4)cc3)nc2s1 | x | x | x | 11%[46 µM] | x
CCOc1ccc2c(c1)sc(N)[n+]2Cc1cc(C)cc2cccnc12 | 2% | -85* | -11% | u | -7%
CCN1CCN(CCC(=O)Nc2ccccc2OC)CC1 | -4% | -8 | -2% | 2% | 14%
CC(O)Cn1c(=O)c2c(nc(Br)n2Cc2ccccc2)n(C)c1=O (stereo not given) | -2% | -119* | -8% | -8% | 6%
COc1ccc(CN=C(Nc2ccccc2)SC2CC(=O)NC2=O)cc1 (stereo not given) | -3% | x | x | x | -13%
CCCCNC(=O)CN1C(=O)c2cccnc2Sc2ccccc21 | x | x | x | -4%[46 µM] | x
CCc1ccc(Sc2cc(C(=O)NCc3ccccc3OC)c3ccccc3n2)cc1 | x | x | x | -18%[46 µM] | x
O=C1c2cccc3c(O)ccc(c23)C(=O)N1Cc1ccccc1 | -2% | -90* | -29% | u | -8%
CC1CCN(C(=O)CCCOc2cc(=O)n(C)c3ccccc23)CC1 | -1% | u | 7.9µM* | -16% | u
COC(=O)N1CCC[C@@]2(CCN(C(=O)Nc3ccc(OC)cc3)C2)C1 | 0% | x | -5% | x | 4%
CCN1C(=S)SC(=O)C1=C1C=C(C)N(Cc2ccco2)C(C)=C1 | -1% | -7 | -29% | u | 2.5µM*
C/C(=N\NC(=S)NCc1ccccc1)c1ccccc1 | -1% | -2 | -8% | u | -2%
COc1cccc(C2C(C)CCC3C(=O)N(C)C(C(C)C)C(=O)N32)c1 (stereo not given) | x | x | x | x | -2%[13.5 µM]
O=C(NC(=S)Nc1ccc(N2CCCC2)cc1)c1ccccc1[N+](=O)[O-] | 3% | -83* | -11% | u | u
Cc1ccc(-c2nc3cc(N)ccc3o2)c(C)c1 | -10% | -17 | u | 3% | u
N#CCCn1c(=O)cnc2cnc(Oc3cccc(Cl)c3)nc21 | x | x | x | -8% | 2%
Cc1ccc(CNC(=O)C2CCC(CNc3c(N4CCOCC4)c(=O)c3=O)CC2)cc1 (stereo not given) | -2% | -22 | u | 4% | 2%
CC(=O)Nc1sc(C)c(C)c1C(=O)OC(C)C | -2% | u | -16% | 2% | 22µM*
N#Cc1ccc(CN2CCC3(CC2)CCN(C(=O)c2cccc(F)c2)CC3)cc1 | -4% | x | -3% | x | -7%
O=C(CSc1ncc(CO)n1Cc1ccccc1)Nc1ccc(C(F)(F)F)cc1 | x | x | x | -9%[46 µM] | x
O=C(NCCc1ccccn1)c1cccc(S(=O)(=O)N2CCc3ccccc32)c1 | -1% | x | x | x | 20µM*
Cc1c(Cl)cccc1NC(CC(=O)c1ccccc1)C(=O)OCC(=O)c1cccs1 (stereo not given) | x | -10 | x | -8% | 1%

Source: PubChem BioAssay (National Center for Advancing Translational Sciences (NCATS))
